Experimental findings from PubChem BioAssay (NCI) are described below.

Several values for one entry are separate records, joined by “and”; a condition that tells them apart may be missing. Equal values may be shown once. The panel holds about 83,000 compounds, 20% with a hit somewhere; the sample as a whole holds those more often.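 Treatment: one concentration, 48 hours, 96-well format. Scoring: percent growth, with anything below 10 considered active.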 Activity calls are given as the source filed them.

The assay concerns RPMI-8226 leukemia. In words: NCI-60 one-dose screen, 48 h (100 = growth as untreated, 0 = no growth, -100 = all killed). The conditions noted are these: 10 µM unless noted. As to the method: Growth inhibition of the RPMI-8226 human tumor cell line is measured as a screen for anti-cancer activity. Cells are grown in 96 well plates and exposed to the test compound for 48 hours. Compounds are tested at a single concentration, which is 10^-5 M for most compounds. The reported endpoint is percent growth (GI% or GIPRCNT), where numbers from 0 - 100% represent growth inhibition, and numbers from -100% - 0 represent cell death. For example, a value of 40 represents 60% growth inhibition. A value of 0 means no net growth occurred over the course of the experiment. A value of -40 indicates 40% of cells at the beginning of the experiment died by the end of the experiment. A value of -100 means all cells are dead at the end of the experiment.
NCI-60 Human Tumor Cell Lines Screen was performed using the standard one-dose NCI protocol, which is described in more detail at https://dtp.cancer.gov/discovery_development/nci-60/default.htm.
Compounds with GIPRCNT values below 10 were considered active. Activity score was based on GIPRCNT using the following formula: […]
Score is 0 for GIPRCNT values of 100 or above, 50 for GIPRCNT values of 0, and 100 for GIPRCNT values of -100.
Consider `Cc1cc2ccccc2cn1`, for which the growth was 100% (inactive) and 114% (inactive).
For `O=C(Cc1ccccc1)c1ccc(O)c(Cl)c1`, the growth was -6.77% (active).
`O=C(CO)C(O)C(O)C(O)C(O)CO` (stereo not given): the growth was 107% (inactive) and 100% (inactive).
Turning to `CN(C)c1ccc(/C=C\C(=O)c2ccccc2)cc1`, the growth is 72.7% (inactive) and 76.8% (inactive) and 69.6% (inactive).
With `Cc1ccc(=O)[nH]n1`, the growth was 108% (inactive).
Regarding `COc1ccc(N/C=C/C2=[N+](C)c3ccccc3C2(C)C)c(OC)c1`, the growth is 81.6% (inactive).
In the case of `CC(C)(O)C(=O)O`, the growth is 103% (inactive).
For `CCc1cc(C)cc(O)c1`, the growth is 106% (inactive).
With `CCCCCCCCCCNC(=O)CI`, the growth was -37.1% (active).
In the case of `OCCN1CCCCCCC1` it was 108% (inactive).
Next, `CC(=O)Nc1ccc(S(N)(=O)=O)cc1`: 95.6% (inactive) and 111% (inactive); `OCC1OC(O)C(O)C(O)C1O` (stereo not given): 110% (inactive); `c1ccc2c(c1)OC1OC2Oc2ccccc21`: 106% (inactive).
As to `CC(=O)OCC1OC(OC(C)=O)C(OC(C)=O)C(OC(C)=O)C1OC(C)=O` (stereo not given), the growth is 100% (inactive) and 103% (inactive).
Next, `NN1CCOC(c2ccccc2)C1` (stereo not given): 97.8% (inactive).
For the compound `CCCCNc1ccc(Nc2ccccc2)cc1`, the growth was -25% (active).
Consider `O=C1C=C(Nc2ccccc2)c2ccccc2C1=O`, for which the growth is 52.7% (inactive) and 87.3% (inactive).
With `CC(=O)NCC(=O)c1ccc([N+](=O)[O-])cc1`, the growth is 104% (inactive).
On to `O=C(O)/C=C\C(=O)Nc1cccc2ccccc12`, for which the growth is 81.8% (inactive) and 95.4% (inactive).
As for `O=C1c2c(O)ccc(O)c2C(=O)c2c(NCCNCCO)ccc(NCCNCCO)c21`, the growth was -21.8% (active) and -30.9% (active).
For `CC(C)C(C)(C)c1ccc(O)cc1`, the growth is 105% (inactive).
In the case of `COc1cc(C(O)C2C(=O)OCC2C2(c3ccc4c(c3)OCO4)SCCCS2)cc(OC)c1OC` (stereo not given) it was 98.9% (inactive).
Turning to `ClCCOCCOc1ccc(C2CCCCC2)cc1`, the growth was 110% (inactive).
Take `CN(C)CC1CCCCCC(CN(C)C)C1=O` (stereo not given): the growth is 13.1% (inactive).
In the case of `Cl`, the growth was 115% (inactive).
With `Nc1ccc2c(O)cc(S(=O)(=O)O)cc2c1`, the growth was 85% (inactive).
`O=c1[nH]cnc2c1ncn2C1OC(CO)C(O)C1O` (stereo not given): the growth was 101% (inactive) and 93.6% (inactive) and 96.5% (inactive).
As for `Brc1ccc(SSc2ccc(Br)cc2)cc1`, the growth is 35.6% (inactive).
Turning to `O=C1CSC2=NCCN12`, the growth is 101% (inactive) and 90.7% (inactive).
For `NC(Cc1c[nH]c2ccccc12)C(=O)O` (stereo not given), the growth is 86.6% (inactive) and 103% (inactive).
In the case of `Oc1ccc(Cc2ccccc2Cl)c(O)c1`, the growth is 87.5% (inactive).
With `Cc1ccc(S(=O)(=O)c2ccccc2)cc1`, the growth is 49% (inactive).
In the case of `Nc1nc(N)c2[nH]cnc2n1`, the growth was 64.3% (inactive).
Regarding `CC1=C/C(O)CC(=O)Cc2nc(co2)C(=O)N2CCC=C2C(=O)OC(C(C)C)C(C)/C=C\C(=O)NC/C=C\1` (stereo not given), the growth is 60.7% (inactive).
As for `C#CCOC(=O)Nc1ccccc1`, the growth was 105% (inactive).
For `C/C(=C\c1ccccc1)c1ccccn1`, the growth is 114% (inactive).
Regarding `CCCCOc1ccc(Nc2cc(Cl)ccc2C(=O)O)cn1`, the growth was 57.8% (inactive) and 93.2% (inactive).
For the compound `Fc1ccc([I+]c2ccc(F)cc2)cc1`, the growth was 41.7% (inactive).
Next, `CCCCCCCCCCCCCCCc1ccc(N)c(OC2OC(CO)C(O)C(O)C2O)c1` (stereo not given): 28.7% (inactive).
In the case of `O=c1n(CC2CO2)c(=O)n(CC2CO2)c(=O)n1CC1CO1` (stereo not given) it was 84.6% (inactive).
